Mito fusion yeast – blocks mitochondrial division or promotes mitochondrial fusion | S. cerevisiae fusion-defective mutant growth rescue, CellTiterGlo 48 h | Potency, µM (series often up to 46.1 µM), actives largely listed as activators | 320,000 compounds, 0.23% hits; further: nearly all actives have a fitted effect of over 45% in size
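Read-out: ATP-based luminescence (CellTiterGlo, 10 min ambient) reporting growth of fusion-defective ts yeast after 48 hours at 37C on glycerol/ethanol YPEG medium in the presence of compound.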
TDP43 rescue – rescues yeast growth from TDP-43 toxicity | Potency, µM (top dose mostly 46.1 µM), most hits filed as activators | 410,000 compounds, 1.8% hits | TDP-43 expressing yeast growth rescue, BacTiter-Glo, 24 h | AID 652104; further: nearly all actives have a fitted effect of over 50% in size
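Readout is BacTiter-Glo luminescence of cell growth, so inhibitors register as activators. TDP-43-expressing yeast at OD600=0.02 in galactose medium, after raffinose pregrowth to mid-log, were incubated with compound for 24 hr at 30 deg C.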
aSyn rescue – rescues yeast growth from alpha-synuclein toxicity. Potency, µM (top dose mostly 46.1 µM), most hits filed as activators. Yeast expressing alpha-synuclein, growth rescue, BacTiter-Glo, 24 h. 370,000 compounds, 0.14% hits; further: nearly all actives have a fitted effect of over 65% in size
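Screening used galactose-induced yeast with toxic alpha-synuclein levels, exposed to compound for 24 hr at 30 deg C. Cell growth, read with BacTiter-Glo luminescence, gave the measured signal.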
Abeta yeast res – restores growth of yeast expressing A-beta42 peptide | yeast expressing A-beta42, growth rescue, OD600, 48 h; response scale: 0% DMSO, 100% iron-clioquinol control | Potency, µM (doses to about 46.1 µM), usual class: activators | 410,000 compounds, 0.063% hits | AID 1347071; further: nearly all actives have a fitted effect of over 55% in size
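Yeast growth medium received pinned compounds, then yeast cells expressing toxic A-beta were added; plates incubated at 30 C for 48 hr. Growth read as absorbance at 600 nm, normalized to DMSO and equimolar FeCl3 plus clioquinol controls.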
Glioma ERSR ind – ER stress response induction in glioma; Potency, µM, hits mostly activators; AID 602332; 420,000 compounds, 0.02% hits; U87-MG GRP78 promoter luciferase reporter, 16 h; further: series mostly up to about 76 µM; nearly all actives have a fitted effect of over 35% in size
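ERSR induction read as luciferase luminescence (Bright-Glo, 10 min at room temperature) in stably transfected human U87-MG glioma cells exposed to compounds for 16 h, using GRP78 as sensor.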
AT treatment – candidate therapy for ataxia-telangiectasia; F2112 A-T fibroblasts, KAP-1 phosphorylation AlphaLISA; neocarzinostatin DNA damage 30 min before lysis; AID 485349; 320,000 compounds, 0.19% hits; Potency, µM (top dose mostly 57.5 µM), usual class: activators; further: nearly all actives have a fitted effect of over 45% in size
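ATM-like activity read as KAP-1 phosphorylation via AlphaLISA donor/acceptor antibody pairs after lysis and 6 hr at 25C. Cells were ATM-null patient fibroblasts (F2112, hTERT), dosed 60 min, then exposed to the DSB inducer NCS for 30 min.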
Numbers stand for hits; . = inactive; ? = inconclusive; / = not tested or not shown; [ ] = another dose, or the depositor's remark. The list is not random: actives were taken first. Their share in the collection is about 2.1%. The call rests on the fitted dose curve; in most records, active means well fitted curve in the direction sought with a large enough effect; inconclusive means small, poorly fitted or top-dose-only effect, or another doubt; inactive means no such curve, though single readings can be large; an effect the other way counts as inactive or inconclusive.

SMILES | Mito fusion yeast | TDP43 rescue | aSyn rescue | Abeta yeast res | Glioma ERSR ind | AT treatment
COC(=O)c1cnn(-c2ccc(C(=O)Nc3cccc(C(C)=O)c3)cc2)c1N | . | . | / | . | . | 28.2µM
O=C1C(C=Nc2ccccc2O)=C(O)c2ccccc21 | . | . | . | . | . | .
COc1cc(-c2nn3c(C4CCCCC4)nnc3s2)cc(OC)c1OC | . | . | . | . | . | .
O=C(NCc1cccc(Cl)c1)c1ccc(-n2cncn2)c2ccoc12 | / | 35.5µM | . | . | . | /
O=C(Nc1ccccc1C(=O)OCc1cc(=O)n2c3c(sc2n1)CCCC3)c1ccccc1 | / | . | / | . | . | /
CC(=O)N(CC(O)CO)c1c(I)c(C(=O)NCCO)c(I)c(C(=O)NCC(O)CO)c1I (configuration not stated) | / | / | / | / | . | /
CCC1CCCCN1C(=O)CSc1nc2c([nH]c3ccccc32)c(=O)n1-c1cccc(OC)c1 (configuration not stated) | / | ? | . | . | . | /
CN(C)S(=O)(=O)c1ccc2c(c1)N(CC(=O)NCc1ccccc1)C(=O)C1CCCCN21 (configuration not stated) | / | .[9.22 µM] | / | . | . | /
COc1ccc(NC(=O)Nc2cccc(OCc3cc(=O)n4cccc(C)c4n3)c2)c(OC)c1 | / | . | / | . | . | /
Cc1cccc(N2CCN(C(=O)c3oc(=O)c4ccccc4c3-c3ccccc3)CC2C)c1 (configuration not stated) | / | 12.6µM | / | . | . | /
COCCN(C(=O)c1ccco1)c1nnc(-c2ccc(F)cc2)s1 | . | ? | . | . | . | .
OC(c1ccccc1)c1nc(-c2ccccc2)cs1 (configuration not stated) | / | . | . | . | . | /
COc1cccc(-c2nc(N3CCCCC3C)c3ccccc3n2)c1O (configuration not stated) | 12.6µM | ? | . | . | . | .
COCCCNC(=S)N1CCN(c2nc(-c3ccccc3)cs2)CC1 | . | 35µM | . | ? | . | .
CC(C)(C)C1CCc2nc(NC(=O)Cc3ccc(Cl)cc3)sc2C1 (configuration not stated) | / | . | / | ? | . | /
COc1ccc([C@H]2CC(=O)C=C(c3cccc(Br)c3)C2)cc1OC | / | 35µM | . | . | . | .
Cc1cccc(NCN2C(=O)C3C4C=CC(C4)C3C2=O)c1 (configuration not stated) | . | 11.2µM | . | . | . | .
CCOc1cc(CNC2CCCC2)ccc1OCc1ccccc1Cl | . | . | . | . | . | .
CCOC(=O)c1[nH]c2c(c1Cc1ccccc1C)C(=O)CC(c1ccccc1)C2 (configuration not stated) | / | . | / | . | . | /
CC(=O)c1ccc(NC(=O)CCc2c(C)nc3c(c(C)nn3-c3ccc(C)cc3)c2C)cc1 | / | . | / | . | / | /
COC(=O)[C@@H]1CC[C@H](C)[C@@H](c2ccc(C)cc2)N1C(=O)c1ccc(/C=N\O[C@@H](C)CN2CCCc3nc(C)c(C)cc32)cc1 | / | / | / | / | . | /
CCCCN1C(=O)C(O)(CC(=O)c2ccc(CC)cc2)c2cc(Br)ccc21 (configuration not stated) | / | 18µM | / | . | ? | /
N#Cc1cccc(S(=O)(=O)NCCOc2ccccc2F)c1 | . | . | . | . | . | .
Brc1ccc2c(c1)C(c1ccc(N3CCOCC3)cc1)=NNC(c1cccs1)=N2 | . | . | . | . | 32µM | .
COc1ccccc1Cc1c(-c2ccc(OC)c(OC)c2)nc2c3ccccc3ccn12 | / | 11µM | . | . | . | /
SMILES | Mito fusion yeast | TDP43 rescue | aSyn rescue | Abeta yeast res | Glioma ERSR ind | AT treatment
COC(=O)C[C@H]1c2ccccc2S(=O)(=O)N1c1ccc(N(C)C)cc1 | / | / | / | / | . | /
COc1cc(-c2cc(C)c3cccc(OC)c3n2)cc2c1OCCN(C(=O)Cn1nc(C)cc1C)C2 | / | / | / | / | . | /
Cc1ccc(NC(=O)C2CCN(c3cnccn3)CC2)cc1 | . | . | . | . | . | .
COc1ccc(CNC(=S)Nc2ccccc2)cc1Cl | . | . | . | ? | . | .
Cc1cccc(N2CCN(C(=O)c3c(C)oc4ncnc(N5CCOCC5)c34)CC2)c1C | / | 20µM | / | . | . | /
O=C(Nc1cccc(NC(=O)c2ccccc2Cl)c1)c1cccs1 | . | 22µM | . | . | . | .
Fc1ccccc1-n1ncc2c1ncn1nc(Cc3ccccc3)nc21 | / | 10µM | / | . | / | /
COc1ccc(/C=C(\C#N)C(=O)Nc2cccnc2)cc1 | . | . | . | . | . | .
CCCC(=O)Nc1nc(-c2ccccc2)ns1 | . | 16µM | . | . | . | .
O=C(COC(=O)C1CCN(c2ccc(C(F)(F)F)cn2)CC1)Nc1cc(F)ccc1F | . | . | . | ? | . | .
Cc1nonc1C(=O)N/N=C/c1ccc(O)c(O)c1 | . | . | . | . | 35.5µM | /
Cc1cc2ccccc2n1CCNC(=O)c1cccc(Br)c1 | / | ? | / | . | . | /
O=C(C1CCN(S(=O)(=O)c2ccccc2)CC1)N1CCN(c2ccccc2)CC1 | . | . | . | . | . | .
Cc1scc(C(=O)N/N=C/c2ccc(Cl)s2)c1C | 12.6µM | . | . | . | . | .
Cc1cc(C)cc(NC(=S)NC(=O)C2CC2)c1 | . | 11µM | . | . | . | .
Cc1c(Cl)cccc1NC(=O)CC(c1cccs1)N1Cc2ccccc2C1=O (configuration not stated) | / | . | . | . | . | /
CC1CCc2nc(NC(=O)Cc3cccs3)sc2C1 (configuration not stated) | . | 28µM | . | . | . | .
C=C1C(=O)[C@]23C[C@H]1CC[C@H]2[C@]1(C)[C@@H](OC(C)=O)CC[C@@](C)(C(=O)OC)[C@H]1C[C@@H]3OC(C)=O | / | 18µM | . | . | . | /
CC(=O)NC(CCC(N)=O)C(=O)O (configuration not stated) | / | / | / | / | . | /
Cc1ccc(O)c(N=Nc2ccccc2)n1 | . | 11.2µM | . | . | . | /
COc1ccc(OC)c(CNc2ncnc3onc(-c4ccc(Cl)cc4)c23)c1 | / | ? | / | . | . | /
O=C(Nc1nc(-c2ccccn2)cs1)C1CCCC1 | . | 20µM | . | ? | . | .
O=C(c1cccc(C(F)(F)F)c1)N1CCOc2ccccc21 | . | 14µM | . | . | . | .
CC1(C(=O)Nc2ccc3c(c2)OCCO3)CCN1C(=O)c1ccccc1CCc1ccccc1 (configuration not stated) | / | 14µM | . | . | . | /
Cc1cc(C(=O)NCC2CCC3(CCN(Cc4cc(F)ccc4F)CC3)O2)n(C)n1 (configuration not stated) | / | / | / | / | . | /
SMILES | Mito fusion yeast | TDP43 rescue | aSyn rescue | Abeta yeast res | Glioma ERSR ind | AT treatment
O=C(COC(=O)C12CC3CC(CC(Cl)(C3)C1)C2)NCc1ccco1 | / | / | . | / | . | /
S=C(NC1CCCCC1)NC1CC2C=CC1C2 (configuration not stated) | . | .[1.82 µM] | . | 11.2µM | . | .
Cc1cccc(NC(=O)c2ccc3snnc3c2)c1C | / | . | . | . | . | /
COC(=O)[C@@H]1CCCN1Cc1ccc2c(c1)CN(Cc1cccn1-c1ncccn1)CCO2 | / | / | / | / | . | /
Cc1ccc(-c2nnc(Nc3ccc(O)cc3)c3ccccc23)cc1S(=O)(=O)NC(C)(C)CO | / | . | / | . | . | /
CCOC(=O)NN=C1c2ccccc2-c2ccccc21 | . | 5µM | . | . | . | .
O=C(c1cccc(COc2cccc3ccccc23)c1)N1CCCC1 | ? | 22.4µM | . | . | . | .
Cc1cccc(-c2nc(CCNC(=O)Cc3ccc(F)cc3)cs2)c1 | / | . | / | . | . | /
